# Experimental data from the supplement of paper PMC8728848.
# This is one part of a sample in which the strongest signals are shown more often than they occur.
# Assays:
# Test in all cases: glycan array binding signal (z-score within array); higher = stronger binding
# Settings in all cases: glycan notation: IUPAC condensed, linker removed
# [1] = target: GlcNAc(b1-3)Gal(b1-4)GlcNAc(b1-3)Gal(b1-4)GlcNAc(b1-2)Man(a1-3)[GlcNAc(b1-3)Gal(b1-4)GlcNAc(b1-3)Gal(b1-4)GlcNAc(b1-2)Man(a1-6)]Man(b1-4)GlcNAc(b1-4)GlcNAc
# In short: (§1)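 The binding signal is a Z-score computed within each array. Data were drawn from 3228 arrays in the Consortium for Functional Glycomics database, restricted to those with a known protein sequence. Scores were averaged over arrays of the same protein sequence at different concentrations or buffers, and over linkers, and negative values can be taken as non-binding.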
# [2] = target: GlcNAc(b1-3)Gal(b1-4)GlcNAc(b1-3)Gal(b1-4)GlcNAc(b1-2)[GlcNAc(b1-3)Gal(b1-4)GlcNAc(b1-3)Gal(b1-4)GlcNAc(b1-6)]Man(a1-6)[GlcNAc(b1-3)Gal(b1-4)GlcNAc(b1-3)Gal(b1-4)GlcNAc(b1-2)Man(a1-3)]Man(b1-4)GlcNAc(b1-4)[Fuc(a1-6)]GlcNAc
# In short: as §1
# [3] = target: GlcNAc(b1-3)Gal(b1-4)GlcNAc(b1-3)Gal(b1-4)GlcNAc(b1-3)Gal(b1-4)GlcNAc(b1-2)Man(a1-3)[GlcNAc(b1-3)Gal(b1-4)GlcNAc(b1-3)Gal(b1-4)GlcNAc(b1-3)Gal(b1-4)GlcNAc(b1-2)Man(a1-6)]Man(b1-4)GlcNAc(b1-4)GlcNAc
# In short: as §1
# [4] = target: GlcNAc(b1-3)Gal(b1-4)GlcNAc(b1-3)Gal(b1-4)GlcNAc(b1-3)Gal(b1-4)GlcNAc(b1-2)Man(a1-3)[GlcNAc(b1-3)Gal(b1-4)GlcNAc(b1-3)Gal(b1-4)GlcNAc(b1-3)Gal(b1-4)GlcNAc(b1-2)Man(a1-6)]Man(b1-4)GlcNAc(b1-4)[Fuc(a1-6)]GlcNAc
# In short: as §1
# [5] = target: GlcNAc(b1-3)Gal(b1-4)GlcNAc(b1-3)Gal(b1-4)GlcNAc(b1-3)Gal(b1-4)GlcNAc(b1-3)Gal(b1-4)GlcNAc(b1-2)[GlcNAc(b1-3)Gal(b1-4)GlcNAc(b1-3)Gal(b1-4)GlcNAc(b1-3)Gal(b1-4)GlcNAc(b1-3)Gal(b1-4)GlcNAc(b1-6)]Man(a1-6)[GlcNAc(b1-3)Gal(b1-4)GlcNAc(b1-3)Gal(b1-4)GlcNAc(b1-3)Gal(b1-4)GlcNAc(b1-3)Gal(b1-4)GlcNAc(b1-2)Man(a1-3)]Man(b1-4)GlcNAc(b1-4)[Fuc(a1-6)]GlcNAc
# In short: as §1
# [6] = target: GlcNAc(b1-3)[GlcNAc(b1-6)]GalNAc
# In short: as §1
# [7] = target: Man(a1-2)Man(a1-3)Man
# In short: as §1
# [8] = target: Man(a1-3)[Man(a1-6)]Man
# In short: as §1
# [9] = target: Neu5Ac(a2-3)Gal(b1-3)GalNAc(b1-4)Gal(b1-4)Glc
# In short: as §1
# [10] = target: Neu5Ac(a2-3)Gal(b1-3)GlcNAc
# In short: as §1
# [11] = target: Neu5Ac(a2-3)Gal(b1-3)GlcNAc(b1-3)Gal(b1-4)GlcNAc
# In short: as §1
# [12] = target: Neu5Ac(a2-3)Gal(b1-3)GlcNAc(b1-6)GalNAc
# In short: as §1
# [13] = target: Neu5Ac(a2-3)Gal(b1-3)[Fuc(a1-4)]GlcNAc(b1-3)Gal(b1-3)[Fuc(a1-4)]GlcNAc
# In short: as §1
# [14] = target: Neu5Ac(a2-3)Gal(b1-4)GlcNAc(b1-2)Man(a1-3)[Neu5Ac(a2-6)Gal(b1-4)GlcNAc(b1-2)Man(a1-6)]Man(b1-4)GlcNAc(b1-4)GlcNAc
# In short: as §1
# [15] = target: Neu5Ac(a2-3)Gal(b1-4)GlcNAc(b1-3)Gal(b1-4)GlcNAc(b1-2)Man(a1-3)[Neu5Ac(a2-3)Gal(b1-4)GlcNAc(b1-3)Gal(b1-4)GlcNAc(b1-2)Man(a1-6)]Man(b1-4)GlcNAc(b1-4)GlcNAc
# In short: as §1
# [16] = target: Neu5Ac(a2-3)Gal(b1-4)GlcNAc(b1-3)Gal(b1-4)GlcNAc(b1-3)Gal(b1-4)GlcNAc(b1-2)Man(a1-3)[Neu5Ac(a2-3)Gal(b1-4)GlcNAc(b1-3)Gal(b1-4)GlcNAc(b1-3)Gal(b1-4)GlcNAc(b1-2)Man(a1-6)]GalNAc
# In short: as §1
# [17] = target: Neu5Ac(a2-3)Gal(b1-4)GlcNAc(b1-3)Gal(b1-4)GlcNAc(b1-3)[Neu5Ac(a2-3)Gal(b1-4)GlcNAc(b1-3)Gal(b1-4)GlcNAc(b1-6)]GalNAc
# In short: as §1
# [18] = target: Neu5Ac(a2-3)Gal(b1-4)GlcNAc(b1-6)[Neu5Ac(a2-3)Gal(b1-3)]GalNAc
# In short: as §1
# [19] = target: Neu5Ac(a2-3)Gal(b1-4)[Fuc(a1-3)]GlcNAc(b1-3)GalNAc
# In short: as §1
# [20] = target: Neu5Ac(a2-3)Gal(b1-4)[Fuc(a1-3)]GlcNAc(b1-6)[Gal(b1-3)]GalNAc
# In short: as §1
# [21] = target: Neu5Ac(a2-6)Gal(b1-4)GlcNAc(b1-2)Man(a1-3)Man(b1-4)GlcNAc(b1-4)GlcNAc
# In short: as §1
# [22] = target: Neu5Ac(a2-6)Gal(b1-4)GlcNAc(b1-2)Man(a1-3)[Neu5Ac(a2-6)Gal(b1-4)GlcNAc(b1-2)Man(a1-6)]Man(b1-4)GlcNAc(b1-4)[Fuc(a1-6)]GlcNAc
# In short: as §1
# [23] = target: Neu5Ac(a2-6)Gal(b1-4)GlcNAc(b1-2)[Neu5Ac(a2-6)Gal(b1-4)GlcNAc(b1-4)]Man(a1-3)[GlcNAc(b1-4)][Neu5Ac(a2-6)Gal(b1-4)GlcNAc(b1-2)[Neu5Ac(a2-6)Gal(b1-4)GlcNAc(b1-6)]Man(a1-6)]Man(b1-4)GlcNAc(b1-4)GlcNAc
# In short: as §1
# [24] = target: Neu5Ac(a2-6)Gal(b1-4)GlcNAc(b1-3)Gal(b1-4)[Fuc(a1-3)]GlcNAc(b1-3)Gal(b1-4)[Fuc(a1-3)]GlcNAc
# In short: as §1
# [25] = target: Neu5Ac(a2-8)Neu5Ac(a2-3)Gal(b1-3)GalNAc(b1-4)[Neu5Ac(a2-8)Neu5Ac(a2-3)]Gal(b1-4)Glc
# In short: as §1
# [26] = target: Neu5Ac(b2-6)GalNAc
# In short: as §1
# [27] = target: Neu5Gc(a2-3)Gal(b1-3)[Fuc(a1-4)]GlcNAc
# In short: as §1
binder,measurement,setting,value
BIp1-His (Cryptococcus neoformans) (protein) MFTKIFVALFAATAVLSAPVESAEKRITHTGRATFYSPSVGIGACGWQNTDEELVVALNAPQYALNADHNCGQSVRITNEQNGNQEIAKVVDLCPGCNDGDLDMSPALFGALNNNDFDQGVFPISWNFLPRDDTSSSN,glycan array binding signal (z-score),[1],1.87
same,glycan array binding signal (z-score),[2],2.23
same,glycan array binding signal (z-score),[3],2.51
same,glycan array binding signal (z-score),[4],3.44
same,glycan array binding signal (z-score),[5],0.882
same,glycan array binding signal (z-score),[6],-0.522
same,glycan array binding signal (z-score),[7],-0.136
same,glycan array binding signal (z-score),[8],0.728
same,glycan array binding signal (z-score),[9],-0.565
same,glycan array binding signal (z-score),[10],-0.217
same,glycan array binding signal (z-score),[11],0.65
same,glycan array binding signal (z-score),[12],1.86
same,glycan array binding signal (z-score),[13],-0.526
same,glycan array binding signal (z-score),[14],-0.064
same,glycan array binding signal (z-score),[15],-0.11
same,glycan array binding signal (z-score),[16],2.41
same,glycan array binding signal (z-score),[17],-0.12
same,glycan array binding signal (z-score),[18],-1.36
same,glycan array binding signal (z-score),[19],1.32
same,glycan array binding signal (z-score),[20],0.648
same,glycan array binding signal (z-score),[21],0.176
same,glycan array binding signal (z-score),[22],0.617
same,glycan array binding signal (z-score),[23],-0.066
same,glycan array binding signal (z-score),[24],-0.059
same,glycan array binding signal (z-score),[25],1.77
same,glycan array binding signal (z-score),[26],-0.971
same,glycan array binding signal (z-score),[27],-0.455
